Active and inactive are the calls of the source. Rule for the calls: active = hit-call score of the fitted dose curve at least 0.9, where 1 is the maximum; inactive = score below 0.9.
Assays:
[1] = target: Transcriptional activator Myb (Homo sapiens) (UniProt P10242); assay: ATG_Myb_CIS: Attagene CIS-FACTORIAL HepG2 Assay for human Myeloblastosis (Myb) Proto-Oncogene Transcription Factor (AID 2282986); conditions: HepG2 Attagene CIS-FACTORIAL Myb reporter transcription; actives raise or lower the signal
Chain of Transcriptional activator Myb (Homo sapiens) (P10242 whole entry, looked up): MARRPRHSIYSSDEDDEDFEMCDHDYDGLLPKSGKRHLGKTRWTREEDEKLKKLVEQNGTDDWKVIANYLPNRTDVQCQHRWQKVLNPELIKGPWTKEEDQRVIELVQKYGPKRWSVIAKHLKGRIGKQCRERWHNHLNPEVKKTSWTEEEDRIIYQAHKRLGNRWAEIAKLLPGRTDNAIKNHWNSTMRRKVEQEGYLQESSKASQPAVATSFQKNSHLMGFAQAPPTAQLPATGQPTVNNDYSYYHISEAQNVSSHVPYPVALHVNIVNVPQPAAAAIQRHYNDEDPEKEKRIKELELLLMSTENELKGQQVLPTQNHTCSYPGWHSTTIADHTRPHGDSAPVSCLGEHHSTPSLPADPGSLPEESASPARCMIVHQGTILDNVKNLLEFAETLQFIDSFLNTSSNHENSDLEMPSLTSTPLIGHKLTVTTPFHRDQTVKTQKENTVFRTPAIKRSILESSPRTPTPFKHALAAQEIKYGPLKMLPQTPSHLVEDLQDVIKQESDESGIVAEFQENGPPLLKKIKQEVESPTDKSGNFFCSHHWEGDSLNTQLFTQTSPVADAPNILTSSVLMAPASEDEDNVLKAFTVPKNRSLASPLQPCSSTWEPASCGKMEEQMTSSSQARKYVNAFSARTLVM
In short: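 HepG2 cells were transiently transfected with cis-regulated multiple reporter transcription units reflecting endogenous Myb activity, then exposed to compound for 24 hours. Reporter mRNA was measured by RT-PCR with capillary electrophoresis; bidirectional fitting versus DMSO baseline.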

[2] = target: Nuclear respiratory factor 1 (Homo sapiens) (UniProt Q16656); assay: ATG_NRF1_CIS: Attagene CIS-FACTORIAL HepG2 Assay for human Nuclear Respiratory Factor 1 (NRF1) Orphan Gene (AID 2282987); conditions: HepG2 NRF1 cis-element reporter, Attagene multiplex; actives raise or lower the signal
Chain of Nuclear respiratory factor 1 (Homo sapiens) (Q16656 whole entry, looked up): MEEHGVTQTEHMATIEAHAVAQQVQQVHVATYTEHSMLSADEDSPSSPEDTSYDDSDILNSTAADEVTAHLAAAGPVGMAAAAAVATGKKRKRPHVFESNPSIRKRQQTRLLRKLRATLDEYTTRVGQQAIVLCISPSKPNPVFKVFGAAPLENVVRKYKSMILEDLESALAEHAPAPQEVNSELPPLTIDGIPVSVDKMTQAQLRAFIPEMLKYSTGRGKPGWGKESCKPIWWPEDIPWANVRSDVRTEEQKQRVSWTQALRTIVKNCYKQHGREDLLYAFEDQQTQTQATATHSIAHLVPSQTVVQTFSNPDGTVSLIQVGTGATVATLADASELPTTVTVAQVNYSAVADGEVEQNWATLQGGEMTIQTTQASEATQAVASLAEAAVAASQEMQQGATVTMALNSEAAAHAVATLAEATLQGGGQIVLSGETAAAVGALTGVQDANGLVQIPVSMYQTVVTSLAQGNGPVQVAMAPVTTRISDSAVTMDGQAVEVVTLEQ
In short: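 HepG2 cells transiently transfected with multiple reporter transcription units under cis-regulatory promoter control, so endogenous transcription-factor activity is read. After 24 h compound exposure, reporter mRNA quantified by RT-PCR, fluorescent labelling, HpaI digestion and capillary electrophoresis; bidirectional fitting versus DMSO.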

[3] = ATG_NFI_CIS: Attagene CIS-FACTORIAL HepG2 Assay for human Nuclear Factor I (NFI) (AID 2282989); conditions: HepG2 cis-regulatory reporter, NFI response element transcription; actives raise or lower the signal
In short: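 HepG2 cells transiently transfected with cis-element-driven multiplexed reporter transcription units, dosed for 24 h. Reporter mRNA quantified by RT-PCR, fluorescent labelling, HpaI digestion and capillary electrophoresis; bidirectional fit versus DMSO baseline.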

[4] = target: Myc proto-oncogene protein (Homo sapiens) (UniProt P01106); assay: ATG_Myc_CIS: Attagene CIS-FACTORIAL HepG2 Assay for human Myelocytomatosis (Myc) Proto-Oncogene Transcription Factor (AID 2282990); conditions: HepG2, Attagene cis-reporter transcription factor activity; actives raise or lower the signal
Chain of Myc proto-oncogene protein (Homo sapiens) (P01106 whole entry, looked up): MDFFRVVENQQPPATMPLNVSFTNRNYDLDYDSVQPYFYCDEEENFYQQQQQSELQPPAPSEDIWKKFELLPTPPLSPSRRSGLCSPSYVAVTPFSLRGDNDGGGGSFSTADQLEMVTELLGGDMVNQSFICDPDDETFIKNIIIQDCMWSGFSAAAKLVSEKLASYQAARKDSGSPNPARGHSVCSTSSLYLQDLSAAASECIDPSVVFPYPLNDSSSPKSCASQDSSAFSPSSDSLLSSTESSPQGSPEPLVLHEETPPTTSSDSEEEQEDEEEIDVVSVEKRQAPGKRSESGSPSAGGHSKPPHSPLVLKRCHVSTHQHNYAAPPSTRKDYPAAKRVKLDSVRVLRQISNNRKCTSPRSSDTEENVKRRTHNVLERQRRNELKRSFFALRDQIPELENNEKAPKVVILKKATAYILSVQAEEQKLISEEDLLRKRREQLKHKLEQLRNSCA
In short: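 DMSO-normalised, bidirectionally fitted reporter mRNA signal. HepG2 cells transfected with cis reporter constructs, treated 24 h; transcripts detected by RT-PCR, 6-FAM primer extension and CE.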

[5] = ATG_NF_kB_CIS: Attagene CIS-FACTORIAL HepG2 Assay for human Nuclear Factor Kappa B (NF-kB) (AID 2282991); conditions: HepG2 Attagene cis-factorial NF-kB reporter mRNA; actives raise or lower the signal
In short: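 HepG2 cells transiently transfected with multiplexed cis-element reporter units measuring endogenous transcription factor activity; reporter mRNA read 24 h after dosing by RT-PCR, fluorescent labelling, HpaI digestion and capillary electrophoresis. Bidirectional fit against DMSO baseline.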

[6] = ATG_NRF2_ARE_CIS: Attagene CIS-FACTORIAL HepG2 Assay for human Nuclear Factor Erythroid 2 Related Factor 2 (NFR2) response to Antioxidant Response Elements (ARE) (AID 2282992); conditions: HepG2 Attagene ARE/NRF2 reporter, transcription factor activity; actives raise or lower the signal;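 for AC50: reporter mRNA level measured by RT-PCR and capillary electrophoresis fluorescence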
In short: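 Fluorescence intensity of reporter-specific cDNA fragments, separated by capillary electrophoresis, reflects mRNA induction in transfected HepG2 cells at 24 h. Activity is fitted bidirectionally, DMSO serving as baseline.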

[7] = BSK_3C_TissueFactor: BioMAP Diversity Plus: 3C Assay for Tissue Factor Biomarker Activity (AID 2282997); conditions: BioMAP 3C HUVEC, tissue factor biomarker readout; actives raise or lower the signal
In short: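 Tissue factor on primary human umbilical vein endothelium was read by ELISA 24 h after dosing, gain or loss relative to DMSO. Cytotoxicity ran alongside via SRB (0.1%, TCA-fixed, 560 nm).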

[8] = BSK_3C_uPAR: BioMAP Diversity Plus: 3C Assay for Urokinase-type plasminogen activator receptor (uPAR) Biomarker Activity (AID 2282998); conditions: BioMAP 3C HUVEC, uPAR biomarker ELISA; actives raise or lower the signal
In short: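 Human umbilical vein endothelial primary cells were exposed to test chemical for 24 h. Cell-surface uPAR was then quantified by ELISA, and responses were fitted bidirectionally against DMSO as negative control and baseline.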

[9] = target: Cellular tumor antigen p53 (Homo sapiens) (UniProt P04637); assay: ATG_p53_CIS: Attagene CIS-FACTORIAL HepG2 Assay for human p53 Transcription Factor (AID 2282994); conditions: HepG2 p53 cis-element reporter, Attagene mRNA; actives raise or lower the signal
Chain of Cellular tumor antigen p53 (Homo sapiens) (P04637 whole entry, looked up): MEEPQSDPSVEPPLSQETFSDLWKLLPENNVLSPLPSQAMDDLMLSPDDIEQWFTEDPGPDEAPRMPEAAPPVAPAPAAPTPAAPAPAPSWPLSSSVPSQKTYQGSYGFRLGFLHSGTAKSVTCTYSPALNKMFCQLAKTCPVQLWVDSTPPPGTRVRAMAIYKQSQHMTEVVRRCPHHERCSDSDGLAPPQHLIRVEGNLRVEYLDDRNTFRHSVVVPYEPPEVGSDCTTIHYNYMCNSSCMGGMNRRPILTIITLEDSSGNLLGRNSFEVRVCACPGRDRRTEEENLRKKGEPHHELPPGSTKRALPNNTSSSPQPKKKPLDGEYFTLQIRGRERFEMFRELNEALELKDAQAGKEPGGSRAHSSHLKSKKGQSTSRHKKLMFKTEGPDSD
In short: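 Transiently transfected HepG2 (multiple cis reporter transcription units); exposure 24 h; reporter RNA via RT-PCR, 6-FAM extension, 2 h HpaI digest at 37 C, CE detection; DMSO baseline.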

[10] = ATG_Oct_MLP_CIS: Attagene CIS-FACTORIAL HepG2 Assay for human Octamer-Binding Transcription Factor (Oct) (AID 2282993); conditions: HepG2 Attagene cis-factorial Oct reporter, mRNA; actives raise or lower the signal
In short: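 HepG2 cells transiently transfected with cis-promoter-driven multiplexed reporter transcription units, dosed for 24 h. Reporter mRNA quantified by RT-PCR, fluorescent labelling, HpaI digestion and capillary electrophoresis; bidirectional fits versus DMSO baseline.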

Measured: AC50

CC(COc1ccc(Oc2ccccc2)cc1)Oc1ccccn1 (stereo not given)
active: [5] 13.8 µM | [6] 7.23 µM | [8] 23.6 µM
not listed: [9] | [10]
inactive: all other assays above

CCOP(=O)(SC(C)CC)N1CCSC1=O (stereo not given)
not listed: [5] | [9] | [10]
inactive: all other assays above

C[Si](Cn1cncn1)(c1ccc(F)cc1)c1ccc(F)cc1
active: [2] 73.7 µM | [6] 11.8 µM
inactive: [1] | [3] | [4] | [7] | [8]

Cc1cc(C2CC2)nc(Nc2ccccc2)n1
inactive: [4] | [7] | [8]
active: [1] 79.1 µM | [2] 76 µM | [3] 29.3 µM | [6] 13 µM

O=C(O)c1cc(Oc2ccc(C(F)(F)F)cc2Cl)ccc1[N+](=O)[O-]
active: [8] 29.2 µM
not listed: [9] | [10]
inactive: all other assays above

CCc1cccc(C)c1N(C(=O)CCl)C(C)COC (stereo not given)
active: [6] 5.18 µM
not listed: [10]
inactive: all other assays above

CCCCOC(=O)c1ccccc1C(=O)O
not listed: [9]
inactive: all other assays above

Cc1ccn2nc(S(=O)(=O)Nc3c(F)cccc3F)nc2n1
not listed: [5] | [9]
inactive: all other assays above

CN(C)NC(=O)CCC(=O)O
not listed: [10]
inactive: all other assays above

S=C1NCCN1
not listed: [9] | [10]
inactive: all other assays above

COP(=O)(NC(C)=O)SC (stereo not given)
not listed: [5] | [9] | [10]
inactive: all other assays above

CSc1nnc(C(C)(C)C)c(=O)n1N
inactive: all assays above

CON=C(C(=O)OC)c1ccccc1CON=C(C)c1cccc(C(F)(F)F)c1
active: [5] 73.1 µM | [6] 15.7 µM
not listed: [9] | [10]
inactive: all other assays above

CC(C)=CC1C(C(=O)OCN2C(=O)C3=C(CCCC3)C2=O)C1(C)C (stereo not given)
inactive: [2] | [3] | [4] | [9]
active: [1] 50 µM | [6] 16.2 µM | [10] 35.4 µM | [7] 12.7 µM | [8] 15.5 µM

CCC(CC)Nc1c([N+](=O)[O-])cc(C)c(C)c1[N+](=O)[O-]
active: [6] 14.4 µM
not listed: [1] | [9] | [10]
inactive: all other assays above

CC(C1CC1)C(O)(Cn1cncn1)c1ccc(Cl)cc1 (stereo not given)
not listed: [1] | [9] | [10]
inactive: all other assays above

C#CCC1=C(C)C(OC(=O)C2C(C=C(C)C)C2(C)C)CC1=O (stereo not given)
inactive: [2] | [7] | [8]
active: [3] 80 µM | [4] 68.1 µM | [6] 13.2 µM

COP(=O)(OC)C(O)C(Cl)(Cl)Cl (stereo not given)
active: [6] 29.9 µM | [10] 50 µM
not listed: [1] | [9]
inactive: all other assays above

CCNc1nc(Cl)nc(NC(C)(C)C#N)n1
inactive: [2] | [3] | [4] | [6] | [7] | [8]

CC(C)N(C(=O)SCC(Cl)=C(Cl)Cl)C(C)C
inactive: [2] | [3] | [4] | [5]
active: [6] 13.5 µM | [10] 24.7 µM | [7] 32.9 µM | [8] 32.2 µM

CCC(=NOC/C=C/Cl)C1=C(O)CC(C2CCOCC2)CC1=O (stereo not given)
not listed: [1] | [9] | [10]
inactive: all other assays above

COP(=O)(OC)OC(Br)C(Cl)(Cl)Br (stereo not given)
inactive: [2] | [3] | [4] | [6] | [10]
active: [7] 16.3 µM | [8] 31.7 µM

CC(C)[C@H](C(=O)O[C@H](C#N)c1cccc(Oc2ccccc2)c1)c1ccc(Cl)cc1
active: [6] 0.938 µM
not listed: [1] | [9]
inactive: all other assays above

CSC1=N[C@@](C)(c2ccccc2)C(=O)N1Nc1ccccc1
active: [6] 4.24 µM | [10] 10.7 µM | [7] 1.68 µM | [8] 7.46 µM
inactive: [2] | [3] | [4]
